Records with an inconclusive call do not appear. Active and inactive are the calls of the source. Calls come from the whole dose curve; as a rule, active = well fitted curve in the direction sought with a large enough effect; inconclusive = small, poorly fitted or top-dose-only effect, or another doubt; inactive = no such curve, though single readings can be large; an effect the other way counts as inactive or inconclusive.

Experiment [1] is described as follows: qHTS of pediatric cancer cell lines to identify multiple opportunities for drug repurposing: Primary screen for OHS-50 cells (AID 1347103). Note: nearly all actives have a fitted effect of over 40% in size. Note: potency is the fitted concentration of half-maximal effect. The method, boiled down: (§1)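 Cells (500-1,000/well) rested 5 h, then received compounds for 48 h; metabolically active cells were measured by CellTiter-Glo luminescence. Final concentrations spanned up to 46 µM (MIPE, 11-point) or 0.59 nM-46 µM (NPC, 8-point) in primary screens, 11-point in follow-ups.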

The nature of experiment [2]: qHTS of pediatric cancer cell lines to identify multiple opportunities for drug repurposing: Primary screen for RD cells (AID 1347104). Note: nearly all actives have a fitted effect of over 55% in size. Note: potency is the fitted concentration of half-maximal effect. The method, boiled down: (§2)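 Cells seeded at 500-1,000 cells/well in growth media, rested 5 hours at 37 degrees C, 5% CO2, then dosed; MIPE compounds at 11-point (from 0.78 nM) and NPC at 8-point (from 0.59 nM) final concentrations. Viability by CellTiter-Glo luminescence after 48 hours.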
A general note: qHTS replaces the single test concentration by a dilution series.

A short description of experiment [3]: qHTS of pediatric cancer cell lines to identify multiple opportunities for drug repurposing: Primary screen for MG 63 (6-TG R) cells (AID 1347105). Note: nearly all actives have a fitted effect of over 50% in size. Note: potency is the fitted concentration of half-maximal effect. The method, boiled down: as §2
Experiment [4] in a line: qHTS of pediatric cancer cell lines to identify multiple opportunities for drug repurposing: Primary screen for Rh30 cells (AID 1347107). Note: series mostly up to about 46 µM; nearly all actives have a fitted effect of over 75% in size. The method, boiled down:
as §1

Experiment [5] is described as follows: qHTS of pediatric cancer cell lines to identify multiple opportunities for drug repurposing: Primary screen for control Hh wild type fibroblast cells (AID 1347106).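 Note: series mostly up to about 46 µM; a drop in luminescence marks cytotoxicity and a rise apparent proliferation; nearly all actives have a fitted effect of over 55% in size.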 The method, boiled down: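 Cells (500-1,000/well) in growth media were settled 5 h at 37 degrees C, then given compounds for 48 h. Viability was read as CellTiter-Glo luminescence. Primary runs used MIPE at 11 points (0.78 nM-46 µM) and NPC at 8 points (0.59 nM-46 µM); follow-ups used 11 points.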

Experiment [6] is described as follows: qHTS of pediatric cancer cell lines to identify multiple opportunities for drug repurposing: Primary screen for Rh41 cells (AID 1347108).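 Note: series mostly up to about 46 µM; luminescence drop marks cytotoxic hits; nearly all actives have a fitted effect of over 70% in size.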 The method, boiled down: as §2
A short description of experiment [7]: qHTS of pediatric cancer cell lines to identify multiple opportunities for drug repurposing: Confirmatory screen for NB1643 cells (AID 1347109). Note: nearly all actives have a fitted effect of over 45% in size. The method, boiled down:
as §1

Experiment [8] is described as follows: qHTS of pediatric cancer cell lines to identify multiple opportunities for drug repurposing: Confirmatory screen for A673 cells (AID 1347110).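 Note: cells exposed to compound for 48 h before the viability read; nearly all actives have a fitted effect of over 65% in size.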 The method, boiled down:
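Viability was read as ATP luminescence (CellTiter-Glo) after 48 h of compound exposure at 37 C in A673 cells seeded at 500-1,000/well. Titrations reached 46 uM final, with 11 points in the confirmatory screen. Concentration-response curves were fitted directly.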

Experiment [9] in a line: qHTS of pediatric cancer cell lines to identify multiple opportunities for drug repurposing: Confirmatory screen for BT-12 cells (AID 1347112). Note: nearly all actives have a fitted effect of over 55% in size. The method, boiled down: as §1
Experiment [10] is described as follows: qHTS of pediatric cancer cell lines to identify multiple opportunities for drug repurposing: Confirmatory screen for DAOY cells (AID 1347114). Note: nearly all actives have a fitted effect of over 65% in size. The method, boiled down: (§3)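 Viability measured as metabolically active cells via CellTiter-Glo luminescence following 48 hours of compound exposure, 11-point dilutions in confirmatory testing. 500-1,000 cells/well plated 5 hours before dosing; controls were DMSO and 2.3 µM bortezomib.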

Experiment [11] can be described thus: qHTS of pediatric cancer cell lines to identify multiple opportunities for drug repurposing: Confirmatory screen for NB-EBc1 cells (AID 1347115).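 Note: cells exposed to compound for 48 h before the viability read; nearly all actives have a fitted effect of over 45% in size.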 Note: potency is the fitted concentration of half-maximal effect. The method, boiled down: as §1
Experiment [12] in a line: qHTS of pediatric cancer cell lines to identify multiple opportunities for drug repurposing: Confirmatory screen for SJ-GBM2 cells (AID 1347116). Note: nearly all actives have a fitted effect of over 60% in size. The method, boiled down:
as §3

A short description of experiment [13]: qHTS of pediatric cancer cell lines to identify multiple opportunities for drug repurposing: Confirmatory screen for BT-37 cells (AID 1347117). Note: nearly all actives have a fitted effect of over 55% in size. The method, boiled down:
as §1

A short description of experiment [14]: qHTS of pediatric cancer cell lines to identify multiple opportunities for drug repurposing: Confirmatory screen for TC32 cells (AID 1347118).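 Note: potency is the fitted concentration of half-maximal effect; cells exposed to compound for 48 h before the read; nearly all actives have a fitted effect of over 65% in size.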 The method, boiled down: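 qHTS, TC32, 48 h drug treatment, CellTiter-Glo luminescence as a proxy for metabolically active cells; primary top concentration 46 µM (MIPE 11-pt, NPC 8-pt); confirmatory 11-pt.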
Experiment [15] in a line: qHTS of pediatric cancer cell lines to identify multiple opportunities for drug repurposing: Confirmatory screen for MG 63 (6-TG R) cells (AID 1347119). Note: nearly all actives have a fitted effect of over 55% in size. The method, boiled down:
as §1

The nature of experiment [16]: qHTS of pediatric cancer cell lines to identify multiple opportunities for drug repurposing: Confirmatory screen for control Hh wild type fibroblast cells (AID 1347121). Note: nearly all actives have a fitted effect of over 70% in size. The method, boiled down: as §1
Experiment [17] in a line: qHTS of pediatric cancer cell lines to identify multiple opportunities for drug repurposing: Confirmatory screen for U-2 OS cells (AID 1347122). Note: nearly all actives have a fitted effect of over 65% in size. The method, boiled down: as §1
A short description of experiment [18]: qHTS of pediatric cancer cell lines to identify multiple opportunities for drug repurposing: Confirmatory screen for RD cells (AID 1347124). The method, boiled down: as §1
A short description of experiment [19]: qHTS of pediatric cancer cell lines to identify multiple opportunities for drug repurposing: Confirmatory screen for Rh18 cells (AID 1347125). Note: nearly all actives have a fitted effect of over 55% in size. The method, boiled down: as §1
Experiment [20] can be described thus: qHTS of pediatric cancer cell lines to identify multiple opportunities for drug repurposing: Confirmatory screen for LAN-5 cells (AID 1347113). Note: nearly all actives have a fitted effect of over 65% in size. The method, boiled down: as §1

In the case of `c1ccc2nc(N3CCNCC3)ccc2c1`, the Potency result in [1], in experiment [2], in experiment [3] and in experiment [4] was “inactive” throughout.
For the compound `O=C(N[C@@H]1N=C(c2ccccc2F)c2cccc3c2N(CC3)C1=O)c1cc2ccccc2[nH]1`, the Potency result in experiment [1], in experiment [2], in experiment [5], in [4] and in experiment [6] was “inactive” throughout.
With `O=C(O)CCCCCCNC1c2ccccc2CCc2ccccc21`, the Potency entry in [1], in [2], in [3], in experiment [5] and in [4] was “inactive” each time.
Consider `COC(=O)C1=CCCN(C)C1`, for which the Potency entry in [1], in [2], in experiment [3], in experiment [5], in experiment [4] and in experiment [6] was “inactive” throughout. Further, the Potency entry in experiment [7], in experiment [8], in experiment [9], in experiment [10], in experiment [11] and in experiment [12] was “inactive” each time. The Potency result in experiment [13], in experiment [15], in experiment [16], in experiment [17], in experiment [18] and in [19] was “inactive” each time. In experiment [14], the Potency is 10.4 µM (active).
Consider `CCOC(=O)C1(c2ccccc2)CCN(CCc2ccc(N)cc2)CC1`, for which the Potency entry in [1], in [2], in experiment [3] and in experiment [4] was “inactive” throughout.
Regarding `C[N+](C)(C)CCOC(=O)C(O)(c1ccccc1)c1ccccc1`, the Potency entry in experiment [1], in [2], in [3], in experiment [4] and in [6] was “inactive” throughout.
On to `c1ccc2c(c1)Sc1ccccc1N2CC1CN2CCC1CC2` (configuration not stated), for which the Potency was 19.5 µM (active) in experiment [1], 15 µM (active) in [2] and 21.1 µM (active) in experiment [3].
Turning to `COc1ccc2c3c1O[C@H]1[C@@H](O)C=C[C@H]4[C@@H](C2)N(C)CC[C@@]341`, the Potency in [1] was 44 µM (active); in experiment [2] it was 47.6 µM (active). In addition, the Potency result in [5] and in experiment [4] was “inactive” each time.
Turning to `C[N+]1(CCC(C(N)=O)(c2ccccc2)c2ccccc2)CCCCC1`, the Potency entry in experiment [1], in [2], in experiment [3], in experiment [4] and in experiment [6] was “inactive” in each case.
Take `CC(C)[N+](C)(CCC(C(N)=O)(c1ccccc1)c1ccccc1)C(C)C`: the Potency entry in experiment [1], in experiment [2], in experiment [3], in experiment [5] and in experiment [4] was “inactive” in each case.
Consider `CCOC(=O)NC(C)(C)Cc1ccc(Cl)cc1`, for which the Potency result in experiment [1], in [2], in experiment [3], in experiment [4] and in [6] was “inactive” each time.
Regarding `O=C(O)Cc1ccccc1`, the Potency entry in experiment [1], in experiment [2], in [3], in [4], in [8] and in experiment [20] was “inactive” throughout. Besides, the Potency result in experiment [10], in experiment [11], in experiment [16] and in [17] was “inactive” in each case.
As for `CCC1(c2cccc(O)c2)CCCCN(C)C1` (configuration not stated), the Potency result in experiment [1], in experiment [2], in [3], in [5], in experiment [4] and in [6] was “inactive” in each case.
For `COc1ccc(CN2CCNCC2)c(OC)c1OC`, the Potency entry in experiment [1], in [2], in experiment [3], in [5], in experiment [4] and in [6] was “inactive” each time.
As for `CCN1CCCC1CNC(=O)C(O)(c1ccccc1)c1ccccc1` (configuration not stated), the Potency result in experiment [1], in experiment [2], in experiment [3], in experiment [5], in experiment [4] and in experiment [6] was “inactive” each time.
On to `CCN(Cc1ccc(Cl)nc1)/C(=C/[N+](=O)[O-])NC`, for which the Potency result in experiment [1], in experiment [2], in [3], in [5] and in [4] was “inactive” in each case.
As for `CCC1(CC)C(=O)NC(=O)NC1=O`, the Potency entry in experiment [1], in experiment [2], in experiment [3], in experiment [5], in experiment [4] and in experiment [6] was “inactive” throughout.
As to `ClC1=C(Cl)C2(Cl)C(CBr)CC1(Cl)C2(Cl)Cl` (configuration not stated), the Potency entry in [1], in [2], in experiment [3], in [5], in experiment [4] and in experiment [6] was “inactive” throughout. Further, the Potency entry in experiment [7], in [9], in experiment [20], in experiment [10], in experiment [11] and in [12] was “inactive” throughout. Moreover, the Potency entry in experiment [13], in [15], in [16], in [18] and in experiment [19] was “inactive” in each case.
As to `CCCC[N+]1(C)[C@@H]2CC(OC(=O)[C@H](CO)c3ccccc3)C[C@H]1[C@@H]1O[C@@H]12` (some centres not stated), the Potency result in [1], in experiment [2], in experiment [3], in experiment [5] and in experiment [4] was “inactive” throughout.
As for `CC[n+]1c(-c2ccccc2)c2cc(N)ccc2c2ccc(N)cc21`, the Potency in experiment [11] was 5.22 µM (active).
On the same count and under the same terms, to `COc1ccc2c(C(=O)c3ccc(Cl)cc3)c(C)n(CC(=O)O)c2c1` belongs “inactive”.
`C[C@]12CC[C@H]3[C@@H](CC=C4C[C@@H](O)CC[C@@]43C)[C@@H]1CC[C@@H]2O`: the Potency entry in experiment [2], in experiment [3], in experiment [4] and in experiment [6] was “inactive” throughout.
In the case of `O=C(CBr)Nc1ccc(Cl)cc1C(=O)c1ccccc1F`, the Potency result in experiment [2], in experiment [3], in experiment [5], in experiment [4] and in [6] was “inactive” each time.
For `Cc1ncc2n1-c1ccc(Cl)cc1C(c1ccccc1F)=NC2`, the Potency entry in experiment [2], in [5], in experiment [4] and in experiment [6] was “inactive” throughout.
Turning to `CC[C@]1(O)CC[C@H]2[C@@H]3CCC4=CCCC[C@@H]4[C@H]3CC[C@@]21C`, the Potency entry in experiment [2], in experiment [5], in experiment [4] and in experiment [6] was “inactive” throughout.
On to `O=C(O)c1nn(Cc2ccc(Cl)cc2Cl)c2ccccc12`, for which the Potency entry in experiment [2], in [3] and in experiment [4] was “inactive” in each case.
`O=c1n(Cl)c(=O)n(Cl)c(=O)n1Cl`: the Potency result in experiment [2], in [3], in experiment [5], in experiment [4] and in [6] was “inactive” each time.

The values above are taken from PubChem BioAssay (NCATS).
